# T cruzi growth-1: inhibitors of T. cruzi proliferation; T. cruzi beta-gal in NIH3T3, GalScreen luminescence, 90 h; inhibition, % at 8.34 µM; actives 5.9% (n = 77,000); AID 624255;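 active = mean inhibition above about 93%, with at least 55% of replicates each passing it, limit read from the data, passing the limit was not always enough; inconclusive = only one of those two conditions holds; inactive = neither condition holds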
# C diff growth: C. difficile growth inhibition; Clostridium difficile clinical isolate growth, OD600, 24 h; active compounds read low; growth activity, negative = inhibition, % at 16 µg/mL (by protocol); actives 0.25% (n = 86,000);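 active = mean growth activity at or below -80% and every replicate also at or below -80%; inconclusive = mean at or below -80% but some replicate above -80%; inactive = mean growth activity above -80%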
# Pf Dd2 growth: inhibitors of Plasmodium falciparum Dd2 growth; P. falciparum Dd2 growth, SYBR Green, 72 h; active compounds read low; activity change, % at 10 µM; AID 1159554; actives 2.3% (n = 94,000); in the data active = activity change below about -80%; inconclusive = no clear call, values can overlap the other calls
# T cruzi growth-2: blocks T. cruzi growth in NIH3T3 host cells | shares compounds with T cruzi growth-1 | T. cruzi beta-gal in NIH3T3, GalScreen luminescence, 90 h | inhibition, % at 8.35 µM | actives 72% (n = 5,600);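 active = mean replicate inhibition above about 95% and at least 55% of replicates individually reaching it, limit read from the data; inconclusive = only one of the two criteria is met; inactive = neither criterion is met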
# T cruzi growth-3: Trypanosoma cruzi proliferation inhibition; T. cruzi beta-gal in NIH3T3, GalScreen luminescence, 90 h; AID 651740; shares compounds with T cruzi growth-1; inhibition, % at 2.09 µM; actives 21% (n = 5,600);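 active = mean inhibition above about 95%, with at least 55% of replicates also reaching it, limit read from the data; inconclusive = meets just one of the two conditions; inactive = meets neither condition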
# 3T3 cytotox: NIH/3T3 (mouse) viability loss; shares compounds with T cruzi growth-1; NIH/3T3 viability, CellTiter-Glo ATP luminescence, 90 h; AID 651742; actives 14% (n = 5,600); cytotoxicity (signal decrease), % at 8.35 µM;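 active = mean signal decrease across replicates above about 35% based on untreated-well scatter, with enough replicates individually passing, limit read from the data; inconclusive = no rule stated though some were filed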
# 3T3 cytotox 2: cytotoxicity in mouse NIH/3T3 fibroblasts. shares compounds with T cruzi growth-1. AID 651744. actives 56% (n = 5,600). NIH/3T3 viability, CellTiter-Glo ATP luminescence, 90 h. inhibition, % at 24.9 µM;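 active = mean loss of cell viability signal at or above a set limit, and enough replicates individually reaching it; inconclusive = meets only the mean limit or only the replicate share; inactive = meets neither condition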
# Numbers stand for hits; 0 = inactive; ? = inconclusive; - = no result given; + = active, no number. Only some compounds are listed: those with a hit (about 6.7% of all), similar ones and a draw of the others.
SMILES,T cruzi growth-1,C diff growth,Pf Dd2 growth,T cruzi growth-2,T cruzi growth-3,3T3 cytotox,3T3 cytotox 2
O=C(Cc1cccnc1)N[C@H]1CC[C@@H](CCn2cc(Cc3ccccc3)nn2)O[C@H]1CO,0,0,0,-,-,-,-
CCS(=O)(=O)N1CC2(CN(Cc3cccnc3)[C@H](CO)c3c2c2ccc(OC)cc2n3C)C1,-,-,0,-,-,-,-
C[C@@H]1CN([C@H](C)CO)S(=O)(=O)c2ccc(C#Cc3ccc(F)cc3)cc2O[C@H]1CN(C)C,0,0,0,-,-,-,-
CCCC#Cc1ccc2c(c1)O[C@H](CN(C)Cc1ccc3c(c1)OCO3)[C@@H](C)CN([C@@H](C)CO)S2(=O)=O,0,0,-,-,-,-,-
C[C@@H]1CN([C@H](C)CO)C(=O)c2cc(NC(=O)NC3CCCCC3)ccc2O[C@@H](C)CCCCO[C@H]1CN(C)S(=O)(=O)c1cccs1,0,0,0,-,-,-,-
C[C@@H]1CN([C@H](C)CO)C(=O)c2cc(-c3ccncc3)cnc2O[C@H]1CN(C)C(=O)c1cccc(F)c1,0,0,0,-,-,-,-
C[C@@H]1CCCCO[C@H](CN(C)Cc2ccncc2)[C@H](C)CN([C@H](C)CO)C(=O)c2cc(NS(C)(=O)=O)ccc2O1,0,0,0,-,-,-,-
COc1ccccc1C#Cc1ccc([C@H]2[C@@H](CO)N3CCCCN(C(=O)C4CC4)C[C@@H]23)cc1,110,0,0,104,0,57,47
C[C@H]1CN([C@@H](C)CO)S(=O)(=O)c2ccc(-c3ccc(F)cc3)cc2O[C@H]1CN(C)C(=O)Nc1ccc(F)cc1,120.3,-,0,100.9,0,62.1,76.3
O=S(=O)(Cc1ccccc1)N1CCCCN2[C@@H](CO)[C@H](c3ccc(-c4cncnc4)cc3)[C@@H]2C1,0,0,0,-,-,-,-
CCCC#Cc1ccc2c(c1)O[C@@H](CN(C)S(=O)(=O)c1cccc(OC)c1)[C@@H](C)CN([C@H](C)CO)S2(=O)=O,-,-,0,-,-,-,-
O=C(C1CCCC1)N1CCCCN2[C@@H](CO)[C@@H](c3ccc(C#CC4CC4)cc3)[C@@H]2C1,0,0,0,-,-,-,-
C[C@@H]1CN([C@@H](C)CO)S(=O)(=O)c2ccc(C#CCN(C)C)cc2O[C@H]1CN(C)S(=O)(=O)c1cccc(F)c1,-,0,0,-,-,-,-
Cc1ccc(-c2ccc3c(c2)O[C@@H](CN(C)C(=O)C2CCC2)[C@H](C)CN([C@@H](C)CO)S3(=O)=O)cc1,0,0,0,-,-,-,-
C[C@@H]1CN([C@H](C)CO)C(=O)c2c(c3ccccc3n2C)-c2ccccc2CO[C@@H]1CN(C)Cc1ccc2c(c1)OCO2,-,0,0,-,-,-,-
COc1cc(CN2CC3(CCN(S(=O)(=O)c4cccs4)CC3)c3c(n(C)c4cc(OC)ccc34)[C@@H]2CO)cc(OC)c1,-,0,0,-,-,-,-
COc1ccc(NC(=O)N(C)C[C@H]2Oc3c(NC(=O)NC4CCCCC4)cccc3C(=O)N([C@@H](C)CO)C[C@H]2C)cc1,0,0,0,-,-,-,-
C[C@@H]1CCCCO[C@@H](CN(C)C(=O)C2CCCCC2)[C@H](C)CN([C@@H](C)CO)C(=O)c2cc(NC(=O)Nc3ccc(C(F)(F)F)cc3)ccc2O1,121,0,0,97,108,0,0
C[C@@H](NC(=O)C[C@@H]1C[C@@H]2c3cc(NS(C)(=O)=O)ccc3O[C@@H]2[C@@H](CO)O1)c1ccccc1,-,0,0,-,-,-,-
CC(=O)N1[C@@H]2Cn3c(ccc(/C=C/c4ccccc4)c3=O)[C@H]1[C@@H](C(=O)N(C)C)[C@@H]2CO,+,0,-,0,0,0,0
CN(C)C(=O)c1cccc(-c2ccc3c(c2)[C@H]2[C@H](CCN2C(=O)C2CCOCC2)[C@@H](CO)N3)c1,?,0,0,98.6,0,0,0
Cc1ccccc1S(=O)(=O)N1CCCCN2[C@H](CO)[C@H](c3ccc(-c4cccc(F)c4)cc3)[C@@H]2C1,0,0,0,-,-,-,-
C[C@@H]1CN([C@H](C)CO)C(=O)c2cc(NC(=O)CCC(F)(F)F)ccc2O[C@H]1CN(C)C,-,0,0,-,-,-,-
CCS(=O)(=O)Nc1ccc2c(c1)C(=O)N(C)C[C@@H](OC)[C@@H](C)CN(CC1CCCCC1)[C@H](C)CO2,0,-,-,-,-,-,-
O=C(Nc1ccccc1F)N[C@H]1C=C[C@H](CC(=O)N2CCCCC2)O[C@@H]1CO,0,0,0,-,-,-,-
SMILES,T cruzi growth-1,C diff growth,Pf Dd2 growth,T cruzi growth-2,T cruzi growth-3,3T3 cytotox,3T3 cytotox 2
O=C(C[C@H]1CC[C@@H](NC(=O)c2ccc(F)cc2)[C@H](CO)O1)NCc1ccncn1,0,0,0,-,-,-,-
COc1ccccc1-c1cn(CC[C@@H]2CC[C@H](NS(=O)(=O)c3ccccc3C)[C@H](CO)O2)nn1,-,0,0,-,-,-,-
CC(C)NC(=O)N1CCCCN2[C@@H](CO)[C@H](c3ccc(C#Cc4ccccc4F)cc3)[C@@H]2C1,113,0,0,96,0,51,104
CCN(C[C@@H]1[C@@H](c2ccccc2)[C@@H](CO)N1C(=O)C1CC1)C(=O)NC1CCCC1,0,0,0,-,-,-,-
C[C@@H]1CCCCO[C@H](CN(C)Cc2ccncc2)[C@H](C)CN([C@H](C)CO)C(=O)c2cc(NC(=O)CCC(F)(F)F)ccc2O1,96,0,0,0,0,0,0
C/C=C/c1ccc2c(c1)O[C@H](CN(C)Cc1ccncc1)[C@H](C)CN([C@H](C)CO)S2(=O)=O,0,0,0,-,-,-,-
C[C@@H]1CCCCO[C@@H](CN(C)CC2CCCCC2)[C@@H](C)CN([C@H](C)CO)C(=O)c2cc(NC(=O)Nc3ccccc3)ccc2O1,103,0,0,105,97,0,57
N#Cc1cccc(-c2ccc([C@H]3[C@@H](CO)N4CCCCN(C(=O)Nc5ccc(F)cc5)C[C@H]34)cc2)c1,0,0,0,-,-,-,-
CC=Cc1ccc2n(c1=O)C[C@@H]1[C@@H](CO)[C@H](C(=O)NCCC)[C@H]2N1CC1CC1 (mixture of isomers),102,0,0,0,0,0,0
CS(=O)(=O)N1[C@@H](C#N)[C@@H](c2ccc(C#CC3CC3)cc2)[C@@H]1CO,103,0,0,107,?,0,0

# Screens: PubChem, Broad Institute
